VACV Venus inh: vaccinia inhibition (Venus reporter); Potency, µM (highest dose often 36.5 µM), usual class: inhibitors; hit rate 0.46% among 330,000; Vaccinia virus Venus reporter expression, fluorescence; calls by dose curve; tested in A549 cells; also: nearly all actives have a fitted effect of over 30% in size
Vaccinia mCherry: inhibitors of vaccinia virus infection (mCherry reporter signal); Vaccinia virus mCherry reporter infection, fluorescence; Potency, µM (titrated, usually from 36.5 µM), most hits filed as inhibitors; hit rate 0.63% among 310,000; AID 720579; calls by dose curve; tested in A549 cells; also: nearly all actives have a fitted effect of over 35% in size
LASV entry inh: inhibitors of Lassa virus binding or cell entry; Lassa virus pseudotype entry inhibition, cell reporter; Potency, µM (doses to about 37.9 µM), actives largely listed as inhibitors; hit rate 1.2% among 300,000; AID 540256; calls by dose curve; tested in HEK293 cells; also: nearly all actives have a fitted effect of over 50% in size
HCMV antiviral: blocks human cytomegalovirus replication; HFF cells, HCMV-luciferase reporter, 72 h; active compounds read low; activity change, negative = inhibition, % at 57.5 µM; hit rate 4.5% among 410,000; AID 1259415; in the data active = activity change below about -60%; inconclusive = no clear call, values can overlap the other calls; inactive = above about -39%
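Luciferase read-out from HCMV-luciferase-infected HFFs (MOI 1 PFU/cell) 72 h post infection at 37C; compounds added after 16 h cell attachment; activity normalized between buffer-only basal and Salinomycin (10uM) inhibitor controls.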
FMDV antiviral: foot and mouth disease virus antiviral activity | FMDV antiviral cell-based qHTS | Potency, µM (highest dose often 57.9 µM), actives largely listed as inhibitors | AID 1159524 | hit rate 1.2% among 410,000; calls by dose curve; tested in HEK293T cells; also: read-out not given here; nearly all actives have a fitted effect of over 45% in size
MARV entry inh: Marburg virus entry inhibition | Marburg virus pseudotyped entry inhibition, cell reporter | Potency, µM (highest dose often 37.8 µM), usual class: inhibitors | hit rate 1.8% among 300,000; calls by dose curve; tested in HEK293 cells
Numbers stand for hits; - = inactive; ? = inconclusive; . = not tested or not shown; ! = a repeat was not active. Sampled rows, rich in hits. Any-hit rate of the full collection: about 6.5%.

SMILES	VACV Venus inh	Vaccinia mCherry	LASV entry inh	HCMV antiviral	FMDV antiviral	MARV entry inh
CCOC(=O)N1C(=O)[C@@](c2ccc(Cl)cc2)(C(C)C)N1C(=O)OCC	12.6µM	?	.	-	?	.
Brc1cccc(-c2nc3cccnc3nc2-c2cccc(Br)c2)c1	.	.	.	-	-	.
COC(=O)N1C(=O)[C@](c2ccccc2)(C(C)C)N1C(=O)OC	-	?	.	-	-	.
CCOc1ccc(-c2nc3n(c(=O)c2C#N)CCCS3)cc1	-	.	7.08µM	-90.8	-	?
Cc1ccc(-c2cn(-c3ccc(OC(F)F)cc3)c3[n+]2CCCCC3)cc1	-	-	?	-88.6	-	-
O=C(CCc1cn(Cc2ccccc2F)c2ccccc12)NCc1ccc(Cl)cc1	-	-	-	-	10µM	.
C[C@@H]1CCc2cc(F)cc3c(O)c(C(=O)NC[C@H]4CCCO4)c(=O)n1c23	.	.	.	.	.	-
C/C(=N\NC(=O)c1cc(-c2cccs2)nc2ccccc12)c1ccccn1	.	.	6.5µM	-101	?	4.6µM
Nc1ccccc1-[n+]1c(-c2ccccc2)cc(-c2ccccc2)cc1-c1ccccc1	-	-	?	?	?	8.9µM
Cc1ccc(S(=O)(=O)N(CCCO)CC(O)CON=C2c3ccccc3-c3ccccc32)cc1 (stereo unspecified)	-	-	?	-	35µM	?
C/C(=N\NC(=O)c1cc(Br)ccc1O)c1ccccn1	-	?	-	-	-	-
C/C(=N/NC(=O)c1ccc(C(C)(C)C)cc1)c1ccccn1	?	2.8µM	?	-98	-	?
COc1cc(NCc2ccccc2O)c2ncccc2c1	-	?	?	-	-	?
CN(C)CCNC(=O)Cc1ccc(NC(=O)N2CCCCc3ccccc32)cc1	-	-	-	-	-	.
N#CC1=C(N)OC2=C(C(=O)CCC2)[C@@H]1CCc1ccccc1	.	.	.	.	.	-
CCOC(=O)c1sc(NC(=O)CSc2n[nH]c(CC(C)C)n2)nc1C	-	-	?	-62	-	-
Cc1ccc(CNC(=O)C(NS(=O)(=O)c2ccc3nc(C)sc3c2)C(C)C)cc1 (stereo unspecified)	-	-	.	-	-	.
COc1ccc(NC(=S)NCCC(c2ccccc2)c2ccccc2)c(OC)c1	?	?	?	-60	-	?
O=c1c2ccccc2[nH]c(=S)n1CCCN1CCN(c2ccccc2)CC1	-	?	?	-67.4	-	?
Cc1cc(-c2ccnc(-n3ncc(C(=O)N4CCCCC4c4cccnc4)c3C3CC3)n2)c(C)s1 (stereo unspecified)	-	-	.	.	-	.
O=C1CN(C(=O)c2ccc(S(=O)(=O)N3CCCCC3)cc2)C(c2ccc(F)cc2)c2cc(Br)ccc2N1 (stereo unspecified)	-	-	?	-	-	?
CCN(CCCN(C)C)c1ccc(/C=C/c2ccnc3ccccc23)cc1	-	-	.	.	.	.
CC(C)OCCCNC(=O)C(=O)Nc1c2c(nn1-c1ccccc1)CS(=O)(=O)C2	-	-	-	-	-	.
O=C(NCc1ccccc1)Nc1cccn(Cc2ccccc2)c1=O	-	-	?	?	-	-
COc1cccc(N2CCN(c3c4c(nc5ncnn35)CCC4)CC2)c1	.	.	-	-86	14µM	-
SMILES	VACV Venus inh	Vaccinia mCherry	LASV entry inh	HCMV antiviral	FMDV antiviral	MARV entry inh
O=C(Nc1cc(Sc2ccccn2)cc([N+](=O)[O-])c1)c1ccc(Cl)cc1	10µM	.	?	-	28µM	?
COc1ccc(-n2nnnc2C2CCN(S(=O)(=O)c3cc(Cl)ccc3OC)CC2)cc1	?	-	-	-78	?	?
CC(N)C(=O)NC1C2C(=C(O)CC(O)C2O)C(=O)OC1(C)C(Cl)Cl (stereo unspecified)	1µM	?	0.501µM	-75.8	?	0.316µM
COc1ccc(N=C2SCC(=O)N2CCc2ccc(OC)c(OC)c2)cc1	.	.	.	-	?	.
CC(C)C(=O)NC(Nc1cccc2cccnc12)C(Cl)(Cl)Cl (stereo unspecified)	-	-	-	-	?	-
Cc1ccc(C)n1-c1ccc(N2CCOCC2)c([N+](=O)[O-])c1	.	.	.	-	-	.
Cc1c(Cl)cccc1NC(=O)c1oc2ccc(S(=O)(=O)N3CCCCCC3)cc2c1C	-	-	-	-	-	.
O=C(O)c1nc2ccccc2nc1C(=O)O	.	.	-	-	-	-

Screening data deposited in PubChem BioAssay by National Center for Advancing Translational Sciences (NCATS).
